Laboratory results published in PubChem BioAssay (NCI).
This is part of a sample that, as a whole, favours compounds with a hit. Of some 79,000 tested, about 15% had one in any assay. Active and inactive are the calls of the source. Cut-off read from the data, not from the text of the source: active = growth inhibition above about 70%; inactive = the rest.

Legend:
[1] = NCI Yeast Anticancer Drug Screen. Data for the rad52 strain (AID 147);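 note: 0% = growth of vehicle-treated control cultures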; details: S. cerevisiae rad52 mutant growth inhibition, hits give high values
Summary of the method: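 DNA repair-defective yeast; compound exposure; growth scored against vehicle controls.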

[2] = NCI Yeast Anticancer Drug Screen. Data for the wt1 strain (AID 149);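 note: 0% = growth of vehicle-treated wt1 cultures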; details: S. cerevisiae wt1 strain (SPY 50644) growth inhibition, hits give high values
Summary of the method: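 Readout: yeast growth inhibition, normalised to vehicle controls, in the wt1 strain exposed to test compounds.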

[3] = NCI Yeast Anticancer Drug Screen. Data for the rad50EPP+ strain (AID 151);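 note: 0% = growth of vehicle-treated control cultures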; details: S. cerevisiae rad50 mutant strain, hits give high values
Summary of the method: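 rad50EPP+ yeast treated with test compounds. Readout: growth vs vehicle control.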

[4] = NCI Yeast Anticancer Drug Screen. Data for the mgt1 strain (AID 153); details: S. cerevisiae mgt1 mutant growth inhibition, hits give high values
Summary of the method: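 Growth inhibition relative to vehicle controls was scored for the mgt1 yeast strain after compound exposure.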

[5] = NCI Yeast Anticancer Drug Screen. Data for the rad50 strain (AID 155);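 note: 0% = growth of vehicle-only cultures of the same strain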; details: S. cerevisiae rad50 strain growth inhibition, hits give high values
Summary of the method: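 Compounds were tested on a yeast strain with an engineered DNA damage repair alteration; the reported value is growth inhibition normalised to vehicle treatment.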

[6] = NCI Yeast Anticancer Drug Screen. Data for the mec2-1 strain (AID 157); details: S. cerevisiae mec2-1 strain, hits give high values
Summary of the method: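 Growth inhibition is read against vehicle-treated controls after compound exposure of the mec2-1 yeast strain, which is defective in DNA damage repair or cell cycle control.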

[7] = NCI Yeast Anticancer Drug Screen. Data for the rad14 strain (AID 159);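 note: 0% = growth of vehicle-treated control cultures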; details: S. cerevisiae rad14 strain growth inhibition, hits give high values
Summary of the method: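 Compound-treated yeast with a defined DNA-repair lesion; growth inhibition normalised to vehicle-treated cultures.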

[8] = NCI Yeast Anticancer Drug Screen. Data for the CLN2oe strain (AID 163);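 note: 0% = growth of vehicle-only control cultures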; details: S. cerevisiae CLN2oe strain, hits give high values
Summary of the method: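 Compound-treated yeast; growth vs vehicle ctrl = % inhibition. Genetically altered strain (cell-cycle control).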

[9] = NCI Yeast Anticancer Drug Screen. Data for the cln2 rad14 strain (AID 165);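 note: 0% = growth equal to vehicle treated cultures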; details: S. cerevisiae cln2 rad14 strain, hits give high values
Summary of the method: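 Growth inhibition, relative to vehicle-treated controls, is the read-out. The test organism is a yeast strain with defined genetic alterations, cln2 rad14.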

[10] = NCI Yeast Anticancer Drug Screen. Data for the bub3 strain (AID 167); details: S. cerevisiae bub3 mutant strain, hits give high values
Summary of the method: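 Growth of a checkpoint-deficient yeast mutant is measured after compound exposure. Values represent inhibition relative to vehicle.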

[11] = NCI Yeast Anticancer Drug Screen. Data for the wt2 strain (AID 169);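 note: 0% = growth of vehicle-treated yeast cultures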; details: S. cerevisiae wt2 strain growth inhibition, hits give high values
Summary of the method: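 Compound exposure of yeast; growth compared with vehicle controls; inhibition reported.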

[12] = NCI Yeast Anticancer Drug Screen. Data for the sgs1 strain (AID 173);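 note: 0% = growth of vehicle-only control cultures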; details: S. cerevisiae sgs1 mutant, hits give high values
Summary of the method: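 Compounds applied to genetically altered yeast; growth compared with vehicle-treated cultures to give % inhibition.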

[13] = NCI Yeast Anticancer Drug Screen. Data for the mlh1 rad18 strain (AID 175); details: S. cerevisiae mlh1 rad18 strain growth inhibition, hits give high values
Summary of the method: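 Cells of a genetically altered yeast strain, deficient in DNA damage repair, were treated with compound. Their growth was then compared with that of vehicle-treated cultures to give inhibition.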

[14] = NCI Yeast Anticancer Drug Screen. Data for the rad18 strain (AID 177); details: S. cerevisiae rad18 mutant growth inhibition, hits give high values
Summary of the method: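 Compounds are applied to a repair-deficient yeast strain, and growth is compared with that of vehicle-treated cultures to give percent inhibition.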

[15] = NCI Yeast Anticancer Drug Screen. Data for the sgs1 mgt1 strain (AID 161);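 note: 0% = growth of cultures given vehicle only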; details: S. cerevisiae sgs1 mgt1 strain, hits give high values
Summary of the method: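 Yeast cells carrying a defined DNA-repair defect were exposed to test compounds. Growth inhibition was measured relative to vehicle-treated controls.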

[16] = NCI Yeast Anticancer Drug Screen. Data for the mlh1 strain (AID 171);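 note: 0% = growth of vehicle-treated control cultures of the same strain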; details: S. cerevisiae mlh1 strain growth inhibition, hits give high values
Summary of the method: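 Compounds are applied to a genetically altered yeast strain, and its growth is compared with that of vehicle-treated cultures to give percent inhibition.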

[17] = at 5.0 µM (retest, dose inferred, filed as 0.5)
[18] = at 50.0 µM (retest, dose inferred, filed as 5.0)

Measured: growth inhibition

C=CC(C)(C)N1C(=O)C(C(C)=O)=C(O)C1Cc1c[nH]c2ccccc12 (stereo not drawn)
inactive: [1]; at 1.2 µM -1% | [1]; at 3.7 µM -4% | [1]; at 11.0 µM -2% | [1]; at 33.0 µM 19% | [2]; at 1.2 µM 1% | [2]; at 3.7 µM 5% | [2]; at 11.0 µM 3% | [2]; at 33.0 µM 20% | [3]; at 1.2 µM -1% | [3]; at 3.7 µM 1% | [3]; at 11.0 µM -4% | [3]; at 33.0 µM -9% | [3]; at 100.0 µM -15% | [4]; at 1.2 µM -2% | [4]; at 3.7 µM -4% | [4]; at 11.0 µM -1% | [4]; at 33.0 µM 16% | [5]; at 1.2 µM -2% | [5]; at 3.7 µM -2% | [5]; [17] 0% | [5]; at 11.0 µM -2% | [5]; at 33.0 µM 10% | [5]; [18] 48% | [5]; at 50.0 µM 28.6% | [6]; at 1.2 µM 0% | [6]; at 3.7 µM 1% | [6]; [17] -18% | [6]; at 11.0 µM 7% | [6]; at 33.0 µM 21% | [6]; [18] -8% | [6]; at 50.0 µM 58.7% | [7]; at 1.2 µM -3% | [7]; at 3.7 µM -3% | [7]; at 11.0 µM -1% | [7]; at 33.0 µM 21% | [8]; at 1.2 µM -5% | [8]; at 3.7 µM -12% | [8]; at 11.0 µM -9% | [8]; at 33.0 µM 16% | [9]; [17] -4% | [9]; [18] 21% | [9]; at 50.0 µM 32.8% | [10]; at 1.2 µM -3% | [10]; at 3.7 µM -2% | [10]; [17] -11% | [10]; at 11.0 µM 0% | [10]; at 33.0 µM 15% | [10]; [18] 55% | [10]; at 50.0 µM 46.8% | [11]; at 1.2 µM -1% | [11]; at 3.7 µM -1% | [11]; at 11.0 µM -1% | [11]; at 33.0 µM 16% | [12]; at 1.2 µM 0% | [12]; at 3.7 µM 0% | [12]; at 11.0 µM 2% | [12]; at 33.0 µM 17% | [13]; [17] 55% | [13]; at 50.0 µM 68.5% | [14]; at 1.2 µM 0% | [14]; at 3.7 µM -3% | [14]; at 11.0 µM -1% | [14]; at 33.0 µM 9% | [14]; at 100.0 µM 66%
active: [1]; at 100.0 µM 87% | [2]; at 100.0 µM 71% | [4]; at 100.0 µM 95% | [5]; at 100.0 µM 78% | [6]; at 100.0 µM 88% | [7]; at 100.0 µM 95% | [8]; at 100.0 µM 83% | [10]; at 100.0 µM 84% | [11]; at 100.0 µM 92% | [12]; at 100.0 µM 90% | [13]; [18] 86%

Cc1c(C(=O)/C=C/c2ccccc2[N+](=O)[O-])[n+](=O)c2ccccc2n1[O-]
active: [1]; at 1.2 µM 78% | [1]; at 3.7 µM 90% | [1]; at 11.0 µM 93% | [1]; at 33.0 µM 93% | [1]; at 100.0 µM 93% | [3]; at 11.0 µM 77% | [3]; at 33.0 µM 76% | [3]; at 100.0 µM 79% | [4]; at 11.0 µM 93% | [4]; at 33.0 µM 94% | [4]; at 100.0 µM 96% | [5]; at 3.7 µM 86% | [5]; at 11.0 µM 90% | [5]; at 33.0 µM 91% | [5]; [18] 84% | [5]; at 50.0 µM 97.5% | [5]; at 100.0 µM 92% | [6]; at 11.0 µM 77% | [6]; at 33.0 µM 85% | [6]; [18] 83% | [6]; at 50.0 µM 90.5% | [6]; at 100.0 µM 89% | [15]; [18] 98% | [15]; at 50.0 µM 98% | [9]; at 50.0 µM 94.5% | [10]; at 50.0 µM 94.2% | [11]; at 3.7 µM 85% | [11]; at 11.0 µM 91% | [11]; at 33.0 µM 84% | [11]; at 100.0 µM 94% | [16]; at 3.7 µM 73% | [16]; at 11.0 µM 92% | [16]; at 33.0 µM 94% | [16]; at 100.0 µM 94% | [12]; at 1.2 µM 73% | [12]; at 3.7 µM 91% | [12]; at 11.0 µM 94% | [12]; at 33.0 µM 94% | [12]; at 100.0 µM 93% | [13]; [18] 94% | [13]; at 50.0 µM 98.2%
inactive: [2]; at 1.2 µM -1% | [2]; at 3.7 µM 22% | [2]; at 11.0 µM 42% | [2]; at 33.0 µM 49% | [2]; at 100.0 µM 60% | [3]; at 1.2 µM 41% | [3]; at 3.7 µM 67% | [4]; at 1.2 µM 10% | [4]; at 3.7 µM 61% | [5]; at 1.2 µM 66% | [5]; [17] 12% | [6]; at 1.2 µM 12% | [6]; at 3.7 µM 32% | [6]; [17] 2% | [15]; [17] 6% | [8]; at 1.2 µM 12% | [8]; at 3.7 µM 25% | [8]; at 11.0 µM 41% | [8]; at 33.0 µM 47% | [8]; at 100.0 µM 66% | [9]; [17] -4% | [9]; [18] 54% | [10]; at 1.2 µM -1% | [10]; at 3.7 µM 42% | [10]; [17] -3% | [10]; at 11.0 µM 29% | [10]; at 33.0 µM 33% | [10]; [18] 57% | [10]; at 100.0 µM 29% | [11]; at 1.2 µM 44% | [16]; at 1.2 µM 25% | [13]; [17] 8%
